PubChem BioAssay (EPA / NIEHS)
Results filed as inconclusive are left out. Active and inactive are the calls of the source. How the source made its calls, unless noted: active means hit-call score of the fitted dose curve at least 0.9, where 1 is the maximum; inactive means score below 0.9.

Columns and labels:
[1] = target: Retinoic acid receptor RXR-alpha (Homo sapiens) (UniProt P19793); assay: ATG_RXRa_TRANS: Attagene TRANS-FACTORIAL HepG2 Assay for human Retinoid X Receptor alpha (RXRa) (AID 2283012; active means hit-call score of the fitted dose curve at least 0.9, where 1 is the maximum)
Sequence of Retinoic acid receptor RXR-alpha (Homo sapiens) (P19793 whole entry, looked up, the tested form may be a part): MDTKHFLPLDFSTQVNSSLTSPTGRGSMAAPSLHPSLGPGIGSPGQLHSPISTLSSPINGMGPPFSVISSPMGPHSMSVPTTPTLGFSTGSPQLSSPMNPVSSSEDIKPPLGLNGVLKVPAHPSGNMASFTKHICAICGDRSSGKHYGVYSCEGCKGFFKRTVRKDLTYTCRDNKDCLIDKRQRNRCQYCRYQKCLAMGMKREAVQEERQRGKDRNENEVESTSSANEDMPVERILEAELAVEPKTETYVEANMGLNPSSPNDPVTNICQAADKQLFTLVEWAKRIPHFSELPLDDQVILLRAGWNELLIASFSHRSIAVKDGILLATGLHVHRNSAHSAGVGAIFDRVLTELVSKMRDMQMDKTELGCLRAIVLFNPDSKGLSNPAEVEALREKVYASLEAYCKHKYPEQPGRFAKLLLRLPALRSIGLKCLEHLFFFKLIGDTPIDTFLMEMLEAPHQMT
Outline: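 Transient transfection of human HepG2 with multiple GAL4-UAS reporter constructs; 24 h compound exposure; total RNA isolated, reverse-transcribed, PCR-amplified, 6-FAM labelled, HpaI-cut, resolved by capillary electrophoresis. Positive-direction fit versus DMSO.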

[2] = target: human Retinoid X Receptor beta (RXRb), RXRB (gene 6257) (UniProt P28702); assay: ATG_RXRb_TRANS: Attagene TRANS-FACTORIAL HepG2 Assay for human Retinoid X Receptor beta (RXRb) (AID 2283013; active means hit-call score of the fitted dose curve at least 0.9, where 1 is the maximum)
Sequence of human Retinoid X Receptor beta (RXRb), RXRB (gene 6257) (P28702 whole entry, looked up, the tested form may be a part): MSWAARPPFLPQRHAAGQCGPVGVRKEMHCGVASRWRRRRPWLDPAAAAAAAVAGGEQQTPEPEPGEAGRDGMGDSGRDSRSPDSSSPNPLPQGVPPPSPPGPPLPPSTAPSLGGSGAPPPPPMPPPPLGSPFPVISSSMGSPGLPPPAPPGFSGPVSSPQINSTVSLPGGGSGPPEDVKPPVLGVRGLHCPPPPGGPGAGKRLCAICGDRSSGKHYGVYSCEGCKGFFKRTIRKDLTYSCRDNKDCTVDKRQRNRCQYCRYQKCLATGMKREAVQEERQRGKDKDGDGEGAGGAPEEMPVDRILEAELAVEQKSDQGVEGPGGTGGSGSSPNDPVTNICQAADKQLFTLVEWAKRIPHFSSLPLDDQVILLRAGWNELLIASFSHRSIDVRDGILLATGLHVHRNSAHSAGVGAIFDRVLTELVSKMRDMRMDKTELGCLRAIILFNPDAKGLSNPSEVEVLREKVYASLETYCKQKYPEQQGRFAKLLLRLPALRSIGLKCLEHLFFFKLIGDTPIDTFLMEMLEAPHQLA
Outline: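 Transfect HepG2 with GAL4-UAS multi-reporter constructs (chimeric NR-Gal4, TRANS format); dose compound 24 h; isolate RNA, RT-PCR, FAM primer extension, HpaI digest; quantify by capillary electrophoresis; positive direction vs DMSO.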

[3] = read-out: E-selectin (Homo sapiens) (UniProt P16581); assay: BSK_3C_Eselectin: BioMAP Diversity Plus: 3C Assay for Eselectin Biomarker Activity (AID 2283015); conditions: primary human endothelial cells (HUVEC); actives raise or lower the signal;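 on outcome: cell surface E-selectin protein quantified by ELISA 24 h after dosing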
Outline: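 Primary human umbilical vein endothelial cells (3C system) were dosed with chemical and cell-surface E-selectin measured by ELISA 24 h later. Bidirectional curve fitting used DMSO as negative control and baseline.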

[4] = read-out: Interleukin-1 alpha (IL1a), IL1A (gene 3552); assay: BSK_BE3C_IL1a: BioMAP Diversity Plus: BE3C Assay for Interleukin-1 alpha (IL1a) Biomarker Activity (AID 2283016); conditions: primary human bronchial epithelial cells; actives raise or lower the signal
Outline: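 BE3C primary human bronchial epithelium; cpd 24 h; IL-1a by ELISA; bidirectional fit vs DMSO; parallel SRB (0.1% SRB, 10% TCA fix, 560 nm) for cytotoxicity.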

[5] = read-out: Monocyte Chemoattractant Protein-1 (MCP1), CCL2 (gene 6347); assay: BSK_3C_MCP1: BioMAP Diversity Plus: 3C Assay for Monocyte Chemoattractant Protein-1 (MCP1) Biomarker Activity (AID 2283017); conditions: primary human endothelial cells (HUVEC); actives raise or lower the signal
Outline: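 Primary human umbilical vein endothelial cells (3C system) were exposed to test chemical for 24 h, after which MCP-1 was quantified by ELISA. Activity was fitted bidirectionally against DMSO as negative control and baseline.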

[6] = read-out: Monocyte Chemoattractant Protein-1 (MCP1), CCL2 (gene 6347); assay: BSK_4H_MCP1: BioMAP Diversity Plus: 4H Assay for Monocyte Chemoattractant Protein-1 (MCP1) Biomarker Activity (AID 2283018); conditions: primary human endothelial cells (HUVEC); actives raise or lower the signal
Outline: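 ELISA read-out of MCP-1 from human vascular endothelial primary cells taken at 24 hours after compound exposure. Activity was fitted in both directions relative to DMSO, which served as negative control.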

[7] = read-out: Human Leukocyte Antigen - DR isotype (HLADR), HLA-DRA (gene 3122); assay: BSK_3C_HLADR: BioMAP Diversity Plus: 3C Assay for Human Leukocyte Antigen - DR isotype (HLADR) Biomarker Activity (AID 2283019); conditions: primary human endothelial cells (HUVEC); actives raise or lower the signal;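 on outcome: ELISA of cell-surface HLA-DR on HUVEC 24 h after dosing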
Outline: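 Primary human umbilical vein endothelial cells (3C system) were dosed with compound and cell-surface HLA-DR was quantified by ELISA at 24 h. Activity was fitted bidirectionally against DMSO as negative control and baseline.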

[8] = read-out: Interleukin-8 (IL8), CXCL8 (gene 3576); assay: BSK_3C_IL8: BioMAP Diversity Plus: 3C Assay for Interleukin-8 (IL8) Biomarker Activity (AID 2283020); conditions: primary human endothelial cells (HUVEC); actives raise or lower the signal
Outline: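 ELISA read-out of IL-8 from human umbilical vein endothelium, measured 24 h after chemical dosing. Activity is expressed relative to DMSO negative control, with both increases and decreases fitted.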

[9] = read-out: Monokine induced gamma interferon (MIG), CXCL9 (gene 4283); assay: BSK_3C_MIG: BioMAP Diversity Plus: 3C Assay for Monokine induced gamma interferon (MIG) Biomarker Activity (AID 2283021); conditions: primary human endothelial cells (HUVEC); actives raise or lower the signal;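 on AC50: MIG protein level measured by immunoassay in the treated endothelial cultures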
Outline: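 Read-out is ELISA detection of MIG on human umbilical vein endothelial cells, taken 24 h after dosing. Gain or loss of signal was scored relative to DMSO controls using bidirectional curve fitting.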

[10] = target: human Vitamin D Receptor (VDR), VDR (gene 7421) (UniProt P11473); assay: ATG_VDR_TRANS: Attagene TRANS-FACTORIAL HepG2 Assay for human Vitamin D Receptor (VDR) (AID 2283022; active means hit-call score of the fitted dose curve at least 0.9, where 1 is the maximum)
Sequence of human Vitamin D Receptor (VDR), VDR (gene 7421) (P11473 whole entry, looked up, the tested form may be a part): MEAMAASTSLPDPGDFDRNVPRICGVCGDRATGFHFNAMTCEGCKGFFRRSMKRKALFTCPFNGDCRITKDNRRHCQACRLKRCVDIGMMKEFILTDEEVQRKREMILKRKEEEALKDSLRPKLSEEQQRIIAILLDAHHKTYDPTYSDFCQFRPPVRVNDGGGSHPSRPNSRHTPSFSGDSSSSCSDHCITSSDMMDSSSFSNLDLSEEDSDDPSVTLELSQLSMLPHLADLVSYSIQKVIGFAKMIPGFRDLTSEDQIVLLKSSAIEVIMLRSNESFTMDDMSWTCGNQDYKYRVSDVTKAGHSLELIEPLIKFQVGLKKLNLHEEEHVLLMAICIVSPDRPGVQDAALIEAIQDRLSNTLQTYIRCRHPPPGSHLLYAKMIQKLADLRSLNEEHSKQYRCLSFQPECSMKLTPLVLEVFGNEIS
Outline: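 HepG2 cells were transiently transfected with multiple GAL4-UAS reporter units, so signal reflects exogenous chimeric receptor-Gal4 activity. After 24 h compound exposure, reporter mRNA was measured by RT-PCR, fluorescent labelling and capillary electrophoresis, fitted for gain of signal versus DMSO.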

[11] = BSK_3C_SRB: Viability Assessment in the BioMAP Diversity Plus: 3C Assay (AID 2283023); conditions: primary human endothelial cells (HUVEC);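 further: fitted both ways against DMSO so a hit may be signal rise or drop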
Outline: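 Primary human umbilical vein endothelial cells in the 3C system were read 24 h after compound dosing. Total protein was stained with 0.1% sulforhodamine B after 10% TCA fixation and read at 560 nm, with bidirectional fitting against DMSO as baseline.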

[12] = read-out: Matrix Metallopeptidase 1 (MMP1), MMP1 (gene 4312); assay: BSK_BE3C_MMP1: BioMAP Diversity Plus: BE3C Assay for Matrix Metallopeptidase 1 (MMP1) Biomarker Activity (AID 2283024); conditions: primary human bronchial epithelial cells; actives raise or lower the signal
Outline: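 Human bronchial epithelial cells (BE3C system) exposed to compound for 24 h; MMP1 then quantified by ELISA. Activity was fitted in both directions relative to DMSO.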

[13] = BSK_3C_Vis: BioMAP Diversity Plus: 3C Assay for Morphology Visualization (AID 2283025); conditions: primary human endothelial cells (HUVEC);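 further: fitted both ways so gain or loss versus DMSO counts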;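 on AC50: light microscopy image of cell morphology used as background control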
Outline: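 Chemicals were added to primary human umbilical vein endothelium, cells were incubated 24 h, and morphology was then visualized by light microscopy. Gain or loss of signal was fitted bidirectionally relative to DMSO.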

[14] = read-out: Pselectin, SELP (gene 6403); assay: BSK_4H_Pselectin: BioMAP Diversity Plus: 4H Assay for Pselectin Biomarker Activity (AID 2283026); conditions: primary human endothelial cells (HUVEC); actives raise or lower the signal
Outline: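 ELISA read-out of P-selectin on human umbilical vein endothelium after 24 h of dosing. Values derive from bidirectional fitting relative to DMSO. Parallel SRB protein staining flagged overt cytotoxicity.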

[15] = BSK_BE3C_SRB: Viability Assessment in the BioMAP Diversity Plus: BE3C Assay (AID 2283028); conditions: primary human bronchial epithelial cells
Outline: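 Human primary bronchial epithelial cells were exposed to test chemicals for 24 h. Total protein in parallel cultures was then measured by staining with 0.1% sulforhodamine B after 10% TCA fixation, with absorbance read at 560 nm. Activity was fitted bidirectionally against DMSO.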

[16] = read-out: Thrombomodulin, THBD (gene 7056); assay: BSK_3C_Thrombomodulin: BioMAP Diversity Plus: 3C Assay for Thrombomodulin Biomarker Activity (AID 2283029); conditions: primary human endothelial cells (HUVEC); actives raise or lower the signal
Outline: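 Read-out is ELISA of thrombomodulin on human umbilical vein endothelium 24 h after chemical dosing. Gain or loss of signal is scored relative to DMSO. Overt cytotoxicity is checked in parallel cultures by sulforhodamine B staining.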

[17] = read-out: Urokinase-type plasminogen activator receptor (uPAR), PLAUR (gene 5329); assay: BSK_4H_uPAR: BioMAP Diversity Plus: 4H Assay for Urokinase-type plasminogen activator receptor (uPAR) Biomarker Activity (AID 2283030); conditions: primary human endothelial cells (HUVEC); actives raise or lower the signal
Outline: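 Primary human umbilical vein endothelial cells were exposed to chemical for 24 h before cell-surface uPAR was quantified by ELISA. Activity was fitted bidirectionally against the DMSO negative control baseline.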

[18] = target: human Thyroid Receptor alpha (THRa1), THRA (gene 7067) (UniProt P10827); assay: ATG_THRa1_TRANS: Attagene TRANS-FACTORIAL HepG2 Assay for human Thyroid Receptor alpha (THRa1) (AID 2283014; active means hit-call score of the fitted dose curve at least 0.9, where 1 is the maximum)
Sequence of human Thyroid Receptor alpha (THRa1), THRA (gene 7067) (P10827 whole entry, looked up, the tested form may be a part): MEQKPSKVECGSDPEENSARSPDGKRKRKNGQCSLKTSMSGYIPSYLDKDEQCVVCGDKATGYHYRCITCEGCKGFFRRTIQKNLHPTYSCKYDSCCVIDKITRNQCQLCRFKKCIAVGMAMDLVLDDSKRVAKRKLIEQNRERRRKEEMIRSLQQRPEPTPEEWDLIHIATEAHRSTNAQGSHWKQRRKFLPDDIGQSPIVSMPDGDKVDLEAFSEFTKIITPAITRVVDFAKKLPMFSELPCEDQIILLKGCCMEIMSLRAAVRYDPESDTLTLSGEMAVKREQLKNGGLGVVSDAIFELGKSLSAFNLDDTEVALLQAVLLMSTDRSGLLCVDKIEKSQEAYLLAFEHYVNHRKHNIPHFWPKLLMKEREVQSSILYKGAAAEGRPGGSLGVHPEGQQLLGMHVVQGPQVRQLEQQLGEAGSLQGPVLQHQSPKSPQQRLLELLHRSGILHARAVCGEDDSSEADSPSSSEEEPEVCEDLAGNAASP
Outline: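 HepG2 cells transiently transfected with multiplexed GAL4-UAS reporter units for exogenous chimeric THRa1-Gal4; reporter mRNA measured 24 h after dosing by RT-PCR, 6-FAM labelling, HpaI digestion and capillary electrophoresis. Gain-of-signal fitted versus DMSO baseline.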

[19] = BSK_4H_SRB: Viability Assessment in the BioMAP Diversity Plus: 4H Assay (AID 2283027); conditions: primary human endothelial cells (HUVEC);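 further: cells exposed to compound for 24 h before staining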;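 on AC50: curves fitted both ways versus DMSO so AC50 may be loss or gain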
Outline: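 Human umbilical vein endothelial cells, 24 h after chemical dosing; total protein measured by 0.1% sulforhodamine B staining after 10% TCA fixation, read at 560 nm. Bidirectional fitting against DMSO.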

Sequence of E-selectin (Homo sapiens) (P16581 whole entry, looked up): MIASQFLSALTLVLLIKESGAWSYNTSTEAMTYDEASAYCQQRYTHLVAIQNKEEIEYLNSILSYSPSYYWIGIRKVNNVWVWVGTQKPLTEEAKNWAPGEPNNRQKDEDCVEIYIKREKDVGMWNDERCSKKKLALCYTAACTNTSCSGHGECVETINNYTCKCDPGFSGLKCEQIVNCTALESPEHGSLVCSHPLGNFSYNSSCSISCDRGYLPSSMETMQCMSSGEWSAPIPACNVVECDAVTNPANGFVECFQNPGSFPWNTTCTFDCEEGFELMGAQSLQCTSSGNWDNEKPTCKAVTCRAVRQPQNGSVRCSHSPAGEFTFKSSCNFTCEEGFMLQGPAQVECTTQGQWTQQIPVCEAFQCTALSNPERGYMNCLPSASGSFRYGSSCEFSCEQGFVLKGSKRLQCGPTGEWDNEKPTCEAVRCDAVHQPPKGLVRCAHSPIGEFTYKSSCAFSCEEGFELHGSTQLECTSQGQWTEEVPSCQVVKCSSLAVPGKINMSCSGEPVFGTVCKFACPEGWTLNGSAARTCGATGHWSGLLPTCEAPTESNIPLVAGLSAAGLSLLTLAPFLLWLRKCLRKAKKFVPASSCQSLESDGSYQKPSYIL

## ClC1=C(Cl)[C@]2(Cl)[C@@H]3[C@@H](Cl)[C@H]4O[C@H]4[C@@H]3C1(Cl)C2(Cl)Cl
[1]
  outcome: inactive
[2]
  outcome: inactive
[3]
  outcome: inactive
[4]
  outcome: inactive
[5]
  outcome: inactive
[6]
  outcome: inactive
[7]
  AC50: 11.5 µM (active)
[8]
  outcome: inactive
[9]
  outcome: inactive
[10]
  outcome: inactive
[11]
  AC50: 11.9 µM (active)
[12]
  outcome: inactive
[13]
  outcome: inactive
[14]
  outcome: inactive
[15]
  outcome: inactive
[16]
  outcome: inactive
[17]
  outcome: inactive

## Cc1ccc(O)c(C)c1
[2]
  outcome: inactive
[18]
  outcome: inactive
[3]
  outcome: inactive
[4]
  outcome: inactive
[5]
  outcome: inactive
[6]
  outcome: inactive
[7]
  AC50: 7.99 µM (active)
[9]
  outcome: inactive
[11]
  outcome: inactive
[12]
  outcome: inactive
[13]
  outcome: inactive
[14]
  outcome: inactive
[16]
  outcome: inactive
[17]
  outcome: inactive

## CCCCCCOC(=O)c1ccccc1C(=O)OCCCCCC
[1]
  outcome: inactive
[2]
  outcome: inactive
[3]
  outcome: inactive
[4]
  outcome: inactive
[5]
  AC50: 29.1 µM (active)
[6]
  outcome: inactive
[7]
  outcome: inactive
[9]
  outcome: inactive
[11]
  AC50: 15.1 µM (active)
[12]
  outcome: inactive
[13]
  outcome: inactive
[14]
  AC50: 29.3 µM (active)
[16]
  outcome: inactive
[17]
  outcome: inactive

## CCCCCCCCCc1ccc(O)cc1
[1]
  outcome: inactive
[18]
  outcome: inactive
[3]
  AC50: 14.3 µM (active)
[4]
  AC50: 17.3 µM (active)
[5]
  AC50: 14.6 µM (active)
[6]
  AC50: 12.3 µM (active)
[7]
  AC50: 14.1 µM (active)
[9]
  AC50: 16.4 µM (active)
[10]
  outcome: inactive
[11]
  AC50: 15.5 µM (active)
[12]
  AC50: 16.7 µM (active)
[13]
  AC50: 38.7 µM (active)
[14]
  AC50: 12.5 µM (active)
[19]
  AC50: 14.9 µM (active)
[16]
  outcome: inactive
[17]
  AC50: 16.9 µM (active)

## CC(c1ccc(O)cc1)(c1ccc(O)cc1)c1ccc(O)cc1
[1]
  outcome: inactive
[3]
  outcome: inactive
[4]
  AC50: 6.69 µM (active)
[5]
  AC50: 31.1 µM (active)
[6]
  AC50: 18.9 µM (active)
[7]
  AC50: 28.5 µM (active)
[8]
  outcome: inactive
[9]
  outcome: inactive
[10]
  AC50: 17.7 µM (active)
[11]
  AC50: 28 µM (active)
[12]
  outcome: inactive
[13]
  AC50: 39 µM (active)
[14]
  AC50: 31.9 µM (active)
[15]
  outcome: inactive
[16]
  outcome: inactive
[17]
  AC50: 30.8 µM (active)

## COc1ccc(O)c(C(C)(C)C)c1
[2]
  AC50: 8.56 µM (active)
[18]
  outcome: inactive
[3]
  outcome: inactive
[4]
  outcome: inactive
[5]
  outcome: inactive
[6]
  outcome: inactive
[7]
  outcome: inactive
[9]
  outcome: inactive
[10]
  outcome: inactive
[11]
  outcome: inactive
[12]
  outcome: inactive
[13]
  outcome: inactive
[14]
  outcome: inactive
[19]
  outcome: inactive
[16]
  outcome: inactive
[17]
  outcome: inactive

## ClC1=C(Cl)[C@]2(Cl)[C@@H]3[C@@H]4C[C@@H]([C@H]5O[C@@H]45)[C@@H]3[C@@]1(Cl)C2(Cl)Cl
[1]
  outcome: inactive
[2]
  AC50: 24.4 µM (active)
[3]
  outcome: inactive
[4]
  outcome: inactive
[5]
  outcome: inactive
[7]
  AC50: 20 µM (active)
[9]
  outcome: inactive
[10]
  outcome: inactive
[11]
  AC50: 12.5 µM (active)
[12]
  outcome: inactive
[13]
  AC50: 13.7 µM (active)
[14]
  outcome: inactive
[16]
  outcome: inactive
[17]
  outcome: inactive
